What follows are molecules tested against Voltage-gated potassium channel subunit beta-2 (Rattus norvegicus) (UniProt P62483) (assay: inhibitors of rat Kvbeta2 reductase activity – biochemical, NADPH fluorescence, primary screen (AID 622;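 also: slope of raw intensity against log time taken from 70 to 1610 s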)). Conditions: recombinant KvBeta, 4-cyanobenzaldehyde reduction, at 10 µM, stronger effect = higher value;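 active = fluorescence slope higher than the sample average by over 3 SD (cut at about -0.22 in these data, passing the limit was not always enough); inactive = the rest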.
Chain of Voltage-gated potassium channel subunit beta-2 (Rattus norvegicus) (P62483 whole entry, looked up): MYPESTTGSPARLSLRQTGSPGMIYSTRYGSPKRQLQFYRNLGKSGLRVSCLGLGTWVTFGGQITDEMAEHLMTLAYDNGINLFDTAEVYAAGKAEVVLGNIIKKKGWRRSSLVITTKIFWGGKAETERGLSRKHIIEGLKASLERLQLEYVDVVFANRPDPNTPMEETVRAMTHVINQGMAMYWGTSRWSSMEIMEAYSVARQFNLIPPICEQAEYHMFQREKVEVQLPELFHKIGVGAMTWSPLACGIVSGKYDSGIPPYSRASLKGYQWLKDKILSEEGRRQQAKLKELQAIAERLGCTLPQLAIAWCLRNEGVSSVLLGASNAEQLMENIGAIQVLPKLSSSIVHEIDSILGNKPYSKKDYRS

Fluorescence slope, inactive:
COc1cccc2c1C(=O)c1c(O)c3c(c(O)c1C2=O)C[C@@](O)(C(=O)CO)C[C@@H]3O[C@H]1C[C@H](N)[C@H](O)[C@H](C)O1 -0.456
O=S(=O)(c1cccc2cnccc12)N1CCCNCC1 -0.463
CC(C)Cc1ccc(C(C)C(=O)O)cc1 (configuration not stated) -0.469
C[C@H](CS)C(=O)N1CCC[C@H]1C(=O)O -0.485
COC(=O)C1=C(C)NC(C)=C(C(=O)OC)C1c1ccccc1[N+](=O)[O-] -0.461
O=C(c1ccc2c(c1)OCCO2)N1CCCCC1 -0.406
Nc1ccc(S(=O)(=O)Nc2ncccn2)cc1 -0.5
COc1ccccc1C1C(C#N)=C(N)Oc2cc(C)n(Cc3ccccn3)c(=O)c21 (configuration not stated) -0.453
CC(=O)O[C@H]1C(=O)[C@]2(C)[C@H]([C@H](OC(=O)c3ccccc3)[C@]3(O)C[C@H](OC(=O)[C@H](O)[C@@H](NC(=O)c4ccccc4)c4ccccc4)C(C)=C1C3(C)C)[C@]1(OC(C)=O)CO[C@@H]1C[C@@H]2O -0.449
CCC(=O)O[C@@H]1CC(=O)O[C@H](C)CC=CC=C[C@@H](O)[C@H](C)C[C@H](CC=O)[C@H](O[C@H]2O[C@H](C)[C@@H](O[C@H]3C[C@@](C)(O)[C@@H](OC(=O)CC)[C@H](C)O3)[C@H](N(C)C)[C@H]2O)[C@H]1OC -0.525
CCCn1c(=O)[nH]c(=O)c2[nH]cnc21 -0.494
CC[N+](C)(C)Cc1ccccc1Br -0.502
